Assay outcomes (PubChem BioAssay)
PfM18AAP inh: blocks P. falciparum M18 aspartyl aminopeptidase; recombinant PfM18AAP, H-Glu-NHMec fluorogenic cleavage; inhibition, % at 7.35 µM; actives 1.2% (n = 290,000); AID 1822;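 active = inhibition above the campaign mean inhibition over all tested compounds plus 3 SD, cut at about 28% in these data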;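 also: 0% = plate median of test compound wells and 100% = 2 mM ZnCl2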
CaV13 FRET inh: Disruptors of the CACNA1D IQ motif to Ca2+-dependent inactivation inhibitor domain association, primary screening, Förster resonance energy transfer in intact living …; inhibition, % at 12.3 µM; actives 0.098% (n = 340,000); HEK cells, CFP/YFP FRET ICDI-IQ, plate reader, 10 min; percent FRET-ratio fall versus neutral wells; AID 743397;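 active = mean replicate inhibition of at least 30% and at least 1% of replicates passing that level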;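 also: 0% = median of the neutral control wells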
ALR H2O2 inh: blocks human ALR sulfhydryl oxidase activity | AID 485317 | purified ALR, DTT oxidation, H2O2 HRP-luminol luminescence | inhibition, % (test concentration not listed) | P55789 | actives 3.8% (n = 290,000);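 active = mean replicate inhibition above about 79%, with every replicate also reaching it, limit read from the data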
Target sequence (P55789 whole entry, looked up): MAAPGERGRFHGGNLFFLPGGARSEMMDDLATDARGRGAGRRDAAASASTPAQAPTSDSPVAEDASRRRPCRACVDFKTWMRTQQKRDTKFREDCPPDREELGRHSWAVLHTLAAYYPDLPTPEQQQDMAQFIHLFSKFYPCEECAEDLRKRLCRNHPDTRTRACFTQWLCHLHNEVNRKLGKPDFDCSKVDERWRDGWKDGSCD
IDE inh: inhibits human insulin-degrading enzyme in HEK cells; P14735; FAbetaB cleavage, fluorescence polarization; inhibition, % at 5.59 µM; actives 0.41% (n = 320,000);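 active = percent inhibition above the average of all tested compounds plus 3 SD, set per screening campaign, cut at about 16% in these data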;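 also: IDE supplied by intact live HEK cells; FP after avidin binding of uncleaved biotin substrate so inhibition keeps polarization high; 0% = DMSO wells and 100% = 60 µM reference IDE inhibitor Ii1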
IDE act: boosts human insulin-degrading enzyme activity in HEK cells | FAbeta-B cleavage, fluorescence polarization; 0% vehicle, 100% cell-free pure enzyme wells | actives 0.073% (n = 340,000) | AID 493087 | activation, % at 5.96 µM | P14735;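 active = activation above the mean of all tested compounds plus 3 SD, set per screening campaign, cut at about 17% in these data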
PolyA inh: inhibitors of polyadenylation in S. cerevisiae; actives 0.02% (n = 300,000); AID 1875; S. cerevisiae SKY197-pL101 polyadenylation reporter, beta-gal luminescence; efflux-impaired pdr1/pdr3 knockout yeast; score 100 = 6 SD above DMSO; activity score, % at 12 µM;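 active = lowest replicate activity score at least 50, where 100 means six control SD above control mean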;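 also: yeast exposed to compound for 9 h at 30 °C; higher score means more reporter readthrough which indicates perturbed polyadenylation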
An asterisk follows results filed as active; x = no result shown. Sampled rows, rich in hits. Any-hit rate of the full collection: about 4.1%.

SMILES | PfM18AAP inh | CaV13 FRET inh | ALR H2O2 inh | IDE inh | IDE act | PolyA inh
Cc1cc(NN)nc(Cc2ccccc2)n1 | 9 | -3 | 81* | 7 | -3 | -6
CC1CCC(NC(=O)c2cccc(S(=O)(=O)NCc3ccccc3)c2)CC1 (stereo not drawn) | x | -5 | 1 | 0 | 3 | -8
COc1ccc(-c2sc(Nc3ccc(F)c(F)c3F)nc2CCC(=O)NN)cc1 | 8 | -3 | -28 | 6 | 4 | -8
CC(C)C[C@@H]1Cc2[nH][nH]c(=O)c2[C@H](C)O1 | x | -5 | x | x | x | x
COC(=O)Cc1cc(=O)n2[nH]c(C)c(-c3ccccc3)c2n1 | -4 | x | 48 | 3 | 1 | -15
COc1cc(/C(C)=N/NC(=O)Cc2c(C)[nH][nH]c2=O)ccc1O | -7 | -19 | 99* | -3 | -2 | -6
Cc1ccc(C(=O)N2CCC(Cc3ccccc3)CC2)cc1S(=O)(=O)N1CCOCC1 | x | x | x | x | -4 | x
NC(=O)CC(NC(=O)OCc1ccccc1)C(=O)O (stereo not drawn) | -4 | -5 | x | 0 | 2 | 1
O=C(NCC1CC1)c1ccc(Nc2nc3ccc(Br)cc3[nH]2)cc1 | -9 | -10 | 98* | 3 | -10 | -6
CN(C(=O)OC(C)(C)C)[C@H](Cc1ccccc1)C(=O)N[C@H]1CCCCNC1=O | x | -4 | x | x | 0 | x
Cc1c(O)ccc(-c2[nH]ncc2-c2nc3ccccc3s2)c1O | 11 | -5 | 89* | 0 | 2 | -6
Cc1c2c(nc3nnnn13)CCCC2 | -2 | -6 | -12 | 5 | -2 | 16
O=C(NCC1CCCO1)c1cc([N+](=O)[O-])ccc1Cl (stereo not drawn) | 4 | -5 | 95* | 1 | 1 | -9
COc1ccc(NC2CCCN(C(=O)CCc3scnc3C)C2)cc1 (stereo not drawn) | -13 | -6 | 99* | 0 | 3 | -13
Cc1ccc(-n2c(CCC(=O)O)ccc2-c2cccs2)cc1C | -4 | x | x | 6 | 5 | -7
CCc1nc2n[nH]c(N)c2c2c1CSC(C)(C)C2 | 0 | -4 | 87* | 5 | 5 | 7
Cn1c(SCC(=O)c2cc(Cl)c(Cl)s2)nnc1-c1ccco1 | 5 | -4 | 98* | 8 | x | 1
O=C(CCN1C(=O)/C(=C/c2ccco2)SC1=S)Nc1ccc(O)cc1C(=O)O | 7 | -3 | 40 | x | -3 | 0
COC(=O)CCC(=O)Nc1ccc(S(=O)(=O)Nc2cc(OC)nc(OC)n2)cc1 | 8 | -19 | -17 | -2 | -2 | -2
CCOC(=O)CSc1n[nH]c(NC(=O)c2cccc(C(F)(F)F)c2)n1 | 4 | -8 | 99* | -1 | -3 | 13
N/C(=N\O)c1ccc(N2CCN(c3ncccc3C(F)(F)F)CC2)nc1 | -4 | -19 | 91* | 7 | 3 | -6
CCCCn1nc(NC(=O)c2cccs2)c2cc3cc(OC)ccc3nc21 | 0 | 54* | 0 | 0 | 2 | -2
CC(=O)n1c(=O)c2ccccc2c(=O)n1-c1ccccc1 | 7 | -13 | 98* | 2 | 2 | 19
O=C(Nc1c(C(=O)O)[nH]c2ccccc12)NC1CCCCC1 | -4 | x | 98* | 3 | -1 | 14
CCCN1CCCc2cc(CN)ccc21 | 14 | -5 | 100* | 2 | 3 | -18
SMILES | PfM18AAP inh | CaV13 FRET inh | ALR H2O2 inh | IDE inh | IDE act | PolyA inh
Nc1ccccc1C#Cc1ccc2[nH]ccc2c1 | x | -9 | 97* | -4 | 2 | -10
Cc1nnc(SCC(=O)Nc2cccc(C(F)(F)F)c2)[nH]c1=O | -6 | -5 | 98* | 12 | 5 | -8
COc1cc(OC)cc(C(=O)c2c(C)c(C#N)c3ccccn23)c1 | -2 | -2 | x | x | 1 | -4
CCOC(=O)Oc1ccc2c(=O)c(Oc3cccc(C)c3)coc2c1 | -1 | -7 | 96* | 0 | 1 | 27
CC(C)c1ccc2c(c1)C(=O)NC(C)(C)C2 | -7 | -12 | 92* | 3 | 7 | -12
CN(C)Cc1ccccc1Sc1ccc(O)cc1O | 9 | -4 | 100* | -5 | 7 | -11
CCN(CC(=O)Nc1ccccc1OC)C(=O)CSCc1ccc(C)cc1 | x | -2 | -3 | 1 | 3 | x
Cc1sc2ncnc(SCc3ccco3)c2c1C | -16 | x | 91* | 1 | -3 | -8
CC1(C)CN(c2ccccc2)N(C(=O)c2ccc(F)cc2)C1=O | -6 | -8 | 100* | -2 | 1 | -10
COc1cccc2cc(-c3nnc(-c4ccccc4)o3)c(=O)oc12 | -2 | -15 | -4 | 3 | 6 | -9
Cc1ccc(C)c(N2CCN(C(=O)c3ccc(CS(=O)Cc4cccc(Cl)c4)o3)CC2)c1 (stereo not drawn) | -10 | -4 | 46 | -6 | 6 | -2
COc1ccc(NC2CCCN(C(=O)CSc3ccccn3)C2)cc1OC (stereo not drawn) | 16 | -7 | 99* | 1 | -4 | 1
Oc1ccc(/C=N/Nc2ccc(C(F)(F)F)cn2)c(O)c1 | 25 | -19 | 22 | 0 | 2 | -17
CCCCCCc1c(C)nc(-n2[nH]c(C)c(CCO)c2=O)[nH]c1=O | 2 | -4 | 86* | -2 | 2 | 6
O=C(N/N=C/c1ccc(O)cc1O)c1ccncc1 | 17 | -2 | 25 | 2 | 2 | -13
COc1ccc2[nH]c(C)c(CCN3C(=O)C4C5C=CC(C5)C4C3=O)c2c1 (stereo not drawn) | 2 | -3 | 96* | 1 | -2 | -24
COc1ccc(-c2csc(Nc3ncccc3C)n2)cc1OC | 1 | x | -1 | 0 | -2 | -5
C[n+]1ccccc1/C=C1\Sc2ccccc2N1CCO | 7 | -2 | 70 | 6 | 1 | -6
Cc1cccc[n+]1C1C(c2ccc([N+](=O)[O-])cc2)C(C#N)=C(C(=C=[N-])C#N)NC1(O)C1CC1 (stereo not drawn) | 4 | -2 | 47 | 0 | -4 | -7
CS(=O)(=O)C1=NSC2=NC(=O)/C(=C\c3ccc(-c4ccccc4)o3)C(=N)N21 | 3 | x | 97* | 5 | x | x
CS(=O)(=O)c1cccc(C(=O)Nc2nnc(C3=COCCO3)o2)c1 | x | -2 | 99* | 0 | 4 | 5
CCc1nc2ccc(C(=O)NCC3CCCCC3)cn2c1N(CCC(C)C)CCN(C)C | x | -5 | x | x | x | x
O=C(Cn1c2c(c(=O)n3ncnc13)CCC2)N/N=C/c1ccc(Cl)cc1 | -7 | -4 | 0 | -3 | -4 | 10
CC/C(=N\NC(=O)c1ccc(-c2ccccc2)cc1)C12CC3CC(CC(C3)C1)C2 | 7 | -1 | 98* | 2 | 2 | -13
